Screening data deposited in PubChem BioAssay by several laboratories.
BoNT-A LC inh2: BoNT A light chain protease inhibition; multiplex microsphere protease substrate cleavage, flow cytometry; inhibition, % at 10 µM; 360,000 tested, 0.17% active; note: plate controls were buffer without enzyme for full effect and enzyme alone for no effect
BoNT-F LC inh: inhibitors of Botulinum neurotoxin F light chain protease | Multiplex microsphere protease cleavage assay, flow cytometry | inhibition, % at 10 µM | 360,000 tested, 0.22% active | AID 588497; in the data active = inhibition above about 35%, passing the limit was not always enough; inconclusive = no clear call, values can overlap the other calls; note: plate controls were buffer without enzyme for full effect and enzyme alone for no effect
Anthrax LF prot: anthrax lethal factor protease inhibition. P15917. multiplex microsphere protease cleavage assay, LF. inhibition, % at 10 µM. 360,000 tested, 0.12% active; note: plate controls were buffer without enzyme for full effect and enzyme alone for no effect
Target sequence (P15917 whole entry, looked up): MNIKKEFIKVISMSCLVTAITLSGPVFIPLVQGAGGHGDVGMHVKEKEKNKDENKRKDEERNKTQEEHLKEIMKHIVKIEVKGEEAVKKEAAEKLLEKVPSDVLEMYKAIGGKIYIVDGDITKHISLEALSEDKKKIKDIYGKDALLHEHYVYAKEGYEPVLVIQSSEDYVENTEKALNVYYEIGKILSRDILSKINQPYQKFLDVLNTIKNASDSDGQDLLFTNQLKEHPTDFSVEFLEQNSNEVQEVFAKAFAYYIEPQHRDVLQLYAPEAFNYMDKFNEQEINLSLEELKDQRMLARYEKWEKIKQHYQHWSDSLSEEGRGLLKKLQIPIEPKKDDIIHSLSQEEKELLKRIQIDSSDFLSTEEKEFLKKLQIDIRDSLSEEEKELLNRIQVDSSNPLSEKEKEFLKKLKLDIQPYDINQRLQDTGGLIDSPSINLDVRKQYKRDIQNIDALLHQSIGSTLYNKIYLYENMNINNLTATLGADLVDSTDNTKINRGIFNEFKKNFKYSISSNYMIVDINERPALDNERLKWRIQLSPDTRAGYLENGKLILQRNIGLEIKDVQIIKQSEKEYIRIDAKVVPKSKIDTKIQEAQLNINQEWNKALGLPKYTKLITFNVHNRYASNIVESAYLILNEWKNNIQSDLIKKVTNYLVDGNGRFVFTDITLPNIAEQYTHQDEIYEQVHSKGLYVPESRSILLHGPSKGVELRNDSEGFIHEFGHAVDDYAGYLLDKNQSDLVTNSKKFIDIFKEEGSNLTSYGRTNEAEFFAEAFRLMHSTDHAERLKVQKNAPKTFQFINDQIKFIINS
Bead autofluor: flagged as autofluorescent in microsphere protease counterscreen | fluorescence intensity (test concentration not listed) | compound autofluorescence counterscreen, microsphere flow cytometry; stronger effect = higher value | 360,000 tested, 3.1% active | AID 624483; in the data active = fluorescence intensity above about 16000; inconclusive = no clear call, values can overlap the other calls
TcdB GH inh: blocks C. difficile toxin B glycohydrolase activity | P18177 | TcdB glycohydrolase enzymatic assay, plate reader | inhibition, % at 9.99 µM | 350,000 tested, 0.24% active | AID 652162; in the data active = inhibition above about 10%
* marks the source's active call; other numbers are inactive results; u = inconclusive; x = no result given. The entries come from a sample that favours hits as a whole. Cut-off read from the data, not from the text of the source, unless noted: active = inhibition above about 30%; inconclusive = no clear call, values can overlap the other calls; inactive = below that.

SMILES	BoNT-A LC inh2	BoNT-F LC inh	Anthrax LF prot	Bead autofluor	TcdB GH inh
NC(=O)[C@@H]1[C@H]2C(=O)O[C@H](c3ccccc3)[C@H](c3ccccc3)N2[C@H](c2ccc(O)cc2)[C@@]12C(=O)Nc1ccc(C#CC3=CCCCC3)cc12	x	x	x	x	-2
CCOc1ccc(Cl)cc1CSc1n[nH]c(CC)n1	-1	-3	-1	22875*	x
Nc1cc(N)cc(C(=O)OCC(=O)Nc2cc(S(=O)(=O)N3CCCCC3)ccc2Cl)c1	0	-4	-5	4560	11*
Cc1onc(-c2ccccc2)c1C(=O)NCCN1CCOCC1	0	-6	-4	3319	x
Cc1ccc(S(=O)(=O)Nc2ccc3c(c2)C(=O)N([C@H](C)CO)C[C@@H](C)[C@H](CN(C)Cc2ccc(Cl)c(Cl)c2)O3)cc1	x	x	x	x	0
CN(C)c1nc(N2CCN(c3ccccc3)CC2)c(C#N)c(=O)o1	0	-4	-4	5550	x
Cc1ccc(S(=O)(=O)N(C)C[C@H]2Oc3ccc(NS(=O)(=O)c4ccccc4)cc3C(=O)N([C@H](C)CO)C[C@H]2C)cc1	x	x	x	x	0
COc1cccc(NC(=O)COc2ccccc2)c1	-4	4	10	3807	1
Cc1ccc(Oc2cc(C)nc(-c3ccccc3O)n2)cc1	0	-8	1	2993	x
O=C(Nc1c(C(=O)N2CCOCC2)cnn1-c1ccccc1)c1ccccc1	-1	5	-2	11466	x
CC(C)(C)c1csc(SCC(=O)Nc2ccc(Cl)cn2)n1	2	1	-8	18967*	x
O=C(O)C1CCCCC1C(=O)NCCCn1ccnc1 (stereo unspecified)	0	0	-3	11201	1
CCOc1ccc(NC(=O)Cn2cc(C(=O)c3ccco3)c3ccccc32)cc1	14	11	-14	16382*	x
Cc1cc2n(n1)SC(Nc1ccc(F)c(Cl)c1)N2 (stereo unspecified)	u	-4	1	20632*	x
C[C@@H]1CN([C@H](C)CO)C(=O)Cc2cc(NC(=O)Cn3cnnn3)ccc2O[C@H]1CN(C)Cc1ccc(Oc2ccccc2)cc1	x	x	x	x	-1
C[C@@H]1CN([C@H](C)CO)C(=O)c2cc(-c3ccccc3)cnc2O[C@H]1CN(C)C(=O)Cc1ccccc1	x	x	x	x	1
Fc1ccc(OCc2nc(-c3ccncc3)n[nH]2)cc1	0	-1	3	4027	0
C[C@H]1CN([C@@H](C)CO)C(=O)c2cc(C#Cc3ccccc3F)cnc2O[C@H]1CN(C)C(=O)Cc1ccccc1	x	x	x	x	1
COc1cc(OC)c(OC)cc1CNC(=O)c1ccc(S(=O)(=O)N2CCCCC2)cc1	x	x	x	x	0
CC(C)(C)c1cnnn1-c1ccc(NC(=O)c2ccc(Br)o2)cc1	-3	-5	-1	20983*	x
CCOc1c(Cl)cc(CNc2ccc(N3CCCC3)cc2)cc1OC	0	-39	-21	4102	-7
COc1ccc(NC2=Nc3ccccc3N3C2=Nc2c(c(C)nn2-c2ccc(C)cc2)C3c2cccnc2)cc1 (stereo unspecified)	u	44*	60*	15892	x
O=c1[nH]c2ccc(Cl)cc2c(-c2ccccc2)c1N1CCN(CCO)CC1	u	1	-1	20528*	x
CC(=O)Nc1cc2c(cc1C(=O)C(C)C)OCCO2	-1	5	-3	3774	x
Clc1ccc(/C=N/Nc2nnc(Cl)c3ccccc23)cc1	0	-3	-2	10256	2
SMILES	BoNT-A LC inh2	BoNT-F LC inh	Anthrax LF prot	Bead autofluor	TcdB GH inh
O=C(NCCc1ccc(Cl)cc1)C1CCN(S(=O)(=O)c2ccc(Br)s2)CC1	0	-3	-2	4322	16*
COc1ccc(CCNC(=O)CCC(=O)Nc2ccc3nc(N4CCN(C)CC4)cc(C)c3c2)cc1OC	0	2	-4	3954	1
O=c1c2ccccc2sn1-c1nccs1	102*	20	-4	4744	0
CCOC(=O)c1ccc(NC(=O)CC2C(=O)N(c3ccccc3)C(=O)N2CCCOC)cc1 (stereo unspecified)	0	-1	-4	19974*	x
N=c1c(C(=O)NCCc2ccccc2)cc2c(=O)n3ccccc3nc2n1Cc1ccco1	3	8	11	3691	-10
Cc1ccc(NC(=O)CSc2nc(NS(=O)(=O)c3ccc(C)cc3)cc(=O)[nH]2)cc1	u	4	-2	19078*	x
O=C(Nc1ccc2c(c1)OCO2)c1cccc(S(=O)(=O)N2CCOCC2)c1	0	1	0	4369	1
COCCNC(=O)c1nn2cccnc2c1Cl	1	-2	0	19754*	x
Cc1c(NC(=O)CN2CCCc3ccccc32)c(=O)n(-c2ccccc2)n1C	u	-3	-2	22099*	x
CC(C)C[C@H](N)c1nnc(SCc2ccc(Cl)cc2)o1	0	u	4	3623	1
N#Cc1c(NC(=O)/C=C/c2ccco2)sc2c1CCCC2	0	-8	-1	2342	0
CC1CCCN(C(=O)c2ccc3c(=O)n(Cc4ccc5c(c4)OCO5)c(=S)[nH]c3c2)C1 (stereo unspecified)	0	-2	1	22529*	x
COCC(=O)Nc1ccc2c(c1)OC[C@H](C)N(Cc1cccnc1)C[C@H](C)[C@H](OC)CN(C)C2=O	x	x	x	x	0
O=C(CSc1nc2ccccc2c(=O)n1CC1CCCO1)N1CCN(c2ccccc2)CC1 (stereo unspecified)	2	2	-1	21377*	x
Cc1ccc(C(=O)NC2CC(C)(C)NC(C)(C)C2)cc1Cl	-7	u	3	3135	-1
CCSc1ncnc2c1oc1ccccc12	7	10	-15	16868*	x
CO[C@H]1CN(C)C(=O)c2ccc(NC(C)=O)cc2OC[C@H](C)N(CC2CCCCC2)C[C@@H]1C	x	x	x	x	-1
COCC(=O)NC[C@H]1[C@H](c2ccc(C3=CCCC3)cc2)[C@H](CO)N1C(C)=O	x	x	x	x	0
CC(C)NC(=O)c1ccc2c(=O)n(CC3CCCO3)c(=S)[nH]c2c1 (stereo unspecified)	0	1	-4	3118	0
CCc1nc(OCc2ccccc2)c2sc3nc4c(cc3c2n1)COC(C)(C)C4	u	8	-8	21172*	x
O=C(Nc1nccs1)C1(c2ccc(Cl)cc2)CC1	-2	-6	-4	4622	2
CC(=O)Nc1ccc(S(=O)(=O)NCc2ccc3[nH]c(C)cc3c2)cc1	53*	-88	-39	3018	-2
C[C@@H]1CCCCO[C@H](CN(C)C(=O)c2ccccc2)[C@@H](C)CN([C@@H](C)CO)C(=O)c2cc(NC(=O)c3ccccc3)ccc2O1	x	x	x	x	-1
O=C(c1ccccc1)N1CCCC(C(=O)N2CCc3ccccc3C2)C1 (stereo unspecified)	0	-16	3	5418	x
Cc1noc(C)c1NC(=O)N1C[C@@H](O)COC[C@@H]2O[C@@H](CC(=O)N3CCc4ccccc4C3)CC[C@H]21	x	x	x	x	-1
SMILES	BoNT-A LC inh2	BoNT-F LC inh	Anthrax LF prot	Bead autofluor	TcdB GH inh
COc1cc(-c2nnc(SCc3cc(=O)oc4cc(O)c(O)cc34)o2)cc(OC)c1OC	8	6	-6	21137*	x
COCCn1nnnc1CN(Cc1ccco1)Cc1cc2cc3c(cc2[nH]c1=O)OCO3	0	-1	0	23147*	x
COc1cccc(C(=O)Nc2cc(-c3cn4cccnc4n3)ccc2C)c1	1	2	-4	4459	-2
O=C1C2C3C=CC(C3)C2C(=O)N1c1ccccc1 (stereo unspecified)	u	-3	-2	22433*	x
O=C(CCNC(=O)c1ccccc1Cl)N/N=C\c1ccc(O)cc1	-1	-1	0	4724	15*
CC(C(=O)N=c1sc2ccccc2n1C)N1C(=O)C2CC=CCC2C1=O (stereo unspecified)	3	3	-1	21549*	x
